Test results reported in PubChem BioAssay (NCATS).
Records with an inconclusive call do not appear. A number with no mark means an inactive call. Active and inactive are the calls of the source. Calls come from the whole dose curve; as a rule, active = well fitted cell-killing curve with a large enough effect; inconclusive = small, poorly fitted or top-dose-only effect, or effect the other way; inactive = flat fitted curve, though single readings scatter.

Test system: CASKI
Assay: Primary qHTS to identify gynecologic anti-cancer compounds using libraries of approved drugs and bioactive compounds (AID 1345084); note: nearly all actives have a fitted effect of over 55% in size
Conditions: Gynecologic cancer cell panel viability, ATPlite luminescence, 48 h; series mostly up to 57.5 µM; activity change, negative = cytotoxicity: at the top concentration
How it was run: (§1)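 Five-point cytotoxicity, 48 h drug exposure at 37 C, 5% CO2, on cells seeded 16 h beforehand. ATP content read by ATPlite luminescence.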
% is set by controls: 0 for no effect and ±100 for the full control effect; potency is the fitted concentration of half-maximal effect.

SMILES | Potency | activity change, negative = cytotoxicity
Cc1cccc(C)c1-n1c(=O)c2cnc(Nc3ccc(N4CCN(C)CC4)cc3)nc2n2c3ccccc3nc12 | 14.1 µM (active) | –
O=C(Nc1ccc(S(=O)(=O)Nc2ccccc2Cl)c(Cl)c1)c1ccccn1 | – | -12.6%
COc1ccc(CC2NCCc3c2[nH]c2ccc(C)cc32)cc1OC (configuration not stated) | – | -17.5%
C=C(C(=O)O)[C@@H]1CC[C@@]2(C)CC[C@H](O)[C@@]2(C(C)=O)C1 | – | -2.1%
CC(C)(O)CC(CO)NC(=O)CC(O)CC(=O)Cc1ccccc1 (configuration not stated) | – | -0.451% [at 38.5 µM]

Test system: Es-2
Assay: as above
Conditions: Gynecologic cancer cell panel viability, ATPlite luminescence, 48 h; series mostly up to 57.5 µM; activity change, negative = cytotoxicity: at the top concentration
How it was run: as §1

SMILES | activity change, negative = cytotoxicity | Potency
CCC(COC)n1nnc2c(Nc3ccc(OC)cc3C)nc(C)cc21 (configuration not stated) | 5.1% | –
NC1CCC(Nc2cc(-c3cccc(NCc4cccc(F)c4)n3)c(Cl)cn2)CC1 (configuration not stated) | – | 0.708 µM (active)
C/C=C/C1=CC2=C(CO1)C(=O)C(C)(O)C(OC(=O)c1c(C)cc(OC)cc1O)C2 (configuration not stated) | -13.3% [at 38.5 µM] | –
COc1c2c(c(C)c3c1C(=O)OC3)OC1(C)CC(O)C34OC(OC)(CC(OC(C)=O)C3(C)C1C2)OC4(C)C (configuration not stated) | -0.617% [at 25.3 µM] | –
C/C=C/c1ccc2c(c1)[C@@H](C)[C@H](c1ccc(O)cc1)O2 | 1.22% | –
CC(C)S(=O)(=O)N[C@H]1CCOC[C@@H]1c1ccc(-c2ccc(C#N)s2)cc1 | -3.7% | –
COc1ccc([C@H]2CNC(=O)C2)cc1OC1CCCC1 | -3.77% | –
CC(C)CCC(=O)CC1c2ccccc2C(=O)N1c1ccc2ccc(Cl)nc2n1 (configuration not stated) | 7.31% | –
CC1(C)CC[C@]2(C(=O)O[C@@H]3O[C@H](CO)[C@@H](O)[C@H](O)[C@H]3O)CC[C@]3(C)C(=CCC4[C@@]5(C)CC[C@H](O[C@@H]6O[C@H](C(=O)O)[C@@H](O)[C@H](O)[C@H]6O)C(C)(C)C5CC[C@]43C)C2C1 (some centres not stated) | 6.53% [at 11.6 µM] | –
C=C1C[C@]23C[C@H]1CC[C@H]2[C@@]12CC[C@H](O)[C@@](C)(C(=O)O1)[C@H]2[C@@H]3C(=O)O | -3.84% [at 38.5 µM] | –
CC(O)(CC(=O)O)CC(=O)OCc1ccc(O[C@@H]2O[C@H](CO)[C@@H](O)[C@H](O)[C@H]2O)cc1 (some centres not stated) | 2.38% [at 25.3 µM] | –
C[C@@H]1CC[C@]2(C(=O)OC3OC(CO)C(O)C(O)C3O)CC[C@]3(C)C(=CCC4[C@@]5(C)CC[C@H](O)[C@](C)(C(=O)O)C5CC[C@]43C)C2[C@]1(C)O (some centres not stated) | -4.31% [at 25.3 µM] | –
C[C@@]12CC[C@@H]3[C@@](CC[C@H]4[C@@]3(C)CCC[C@@]4(C)C(=O)O)(CC1=O)C2 | 1.38% | –
C=C1C(OC2OCC(O)C(O)C2O)CC2C(C)(C)C(O)CCC2(C)C1CC/C(C)=C\CO (configuration not stated) | 7.5% [at 25.3 µM] | –
CC1(C)[C@@H](O)CC[C@]2(C)[C@H]3CC=C4[C@@H]5C[C@](C)(C(=O)O)CC[C@]5(C)CC[C@@]4(C)[C@]3(C)CC[C@@H]12 | -4.36% | –
CC(CO)C1CCC2(C)CC3C(CO)CC(O)C3C(C)(O)C/C=C/12 (configuration not stated) | 7.03% [at 38.5 µM] | –
CC/C=C\C/C=C\C/C=C\CCCCCCCC(=O)OCC(O)COC1OC(CO)C(O)C(O)C1O (configuration not stated) | -2.76% [at 25.3 µM] | –

SMILES | activity change, negative = cytotoxicity | Potency
O=C1NC(=O)C(c2cn(-c3ccccc3)nc2-c2ccc(F)cc2)N1 (configuration not stated) | -11.5% | –
CC1=C(C)C(=O)OC(C(C)C2CCC3C4C5OC5C5(O)CC(OC6OC(CO)C(OC7OC(C)C(O)C(O)C7O)C(O)C6O)CC(O)C5(C)C4CCC23C)C1 (configuration not stated) | -4.93% [at 25.3 µM] | –
COc1cc(N)c(Cl)cc1C(=O)NC[C@@H]1CCN2CCC[C@@H]12 | -1.21% | –
CC(=O)OC1C[C@@]2(C)[C@@H](CC[C@@H](C)[C@]23Cc2c(O)cc4c(c2O3)CNC4=O)C(C)(C)[C@@H]1O (some centres not stated) | -2.76% [at 25.3 µM] | –
C=C(C(=O)O)[C@H]1C[C@]2(C)[C@@H](O)CC[C@]23O[C@H]1C[C@@H]3C | 5.76% | –
C[C@H](Oc1ccc(S(C)(=O)=O)cc1C(=O)N1CCN(c2ncc(C(F)(F)F)cc2F)CC1)C(F)(F)F | 2.73% | –
O=C1NC(Cc2ccccc2)C(=O)N2CCCC12 (configuration not stated) | -1.87% | –
O=C(NCc1ccccn1)Nc1nnc(-c2ccco2)o1 | 6.03% | –
CC1CCC2C(C(=O)O)=COC(O[C@@H]3O[C@H](CO)[C@@H](O)[C@H](O)[C@H]3O)C12 (some centres not stated) | -2.94% [at 38.5 µM] | –
COc1c2ccoc2cc2oc(CO[C@@H]3O[C@H](CO)[C@@H](O)[C@H](O)[C@H]3O)cc(=O)c12 | 5.84% [at 38.5 µM] | –
COc1cc(/C=C/C=O)cc(OC)c1O[C@@H]1O[C@H](CO)[C@@H](O)[C@H](O)[C@H]1O | 2.62% [at 38.5 µM] | –
Cc1cc(OCc2nc(-c3ccccc3Cl)cs2)ccc1OCC(=O)O | -14.5% | –
Cc1cccc(C)c1-n1c(=O)c2cnc(Nc3ccc(N4CCN(C)CC4)cc3)nc2n2c3ccccc3nc12 | – | 3.55 µM (active)
O=C(Nc1ccc(S(=O)(=O)Nc2ccccc2Cl)c(Cl)c1)c1ccccn1 | 12% | –
COc1ccc(CC2NCCc3c2[nH]c2ccc(C)cc32)cc1OC (configuration not stated) | -18.3% | –
C=C(C(=O)O)[C@@H]1CC[C@@]2(C)CC[C@H](O)[C@@]2(C(C)=O)C1 | 5.54% | –
CC(C)(O)CC(CO)NC(=O)CC(O)CC(=O)Cc1ccccc1 (configuration not stated) | 10.2% [at 38.5 µM] | –

Test system: HeLa
Assay: as above
Conditions: Gynecologic cancer cell panel viability, ATPlite luminescence, 48 h; series mostly up to 57.5 µM; activity change, negative = cytotoxicity: at the top concentration
How it was run: as §1

SMILES | activity change, negative = cytotoxicity | Potency
CCC(COC)n1nnc2c(Nc3ccc(OC)cc3C)nc(C)cc21 (configuration not stated) | 7.13% | –
NC1CCC(Nc2cc(-c3cccc(NCc4cccc(F)c4)n3)c(Cl)cn2)CC1 (configuration not stated) | – | 0.355 µM (active)
O=C1C=CC2OC(c3ccccc3)C(O)C2O1 (configuration not stated) | 1.89% | –
C/C=C/C1=CC2=C(CO1)C(=O)C(C)(O)C(OC(=O)c1c(C)cc(OC)cc1O)C2 (configuration not stated) | -0.475% [at 38.5 µM] | –
COc1c2c(c(C)c3c1C(=O)OC3)OC1(C)CC(O)C34OC(OC)(CC(OC(C)=O)C3(C)C1C2)OC4(C)C (configuration not stated) | 4.22% [at 25.3 µM] | –
C/C=C/c1ccc2c(c1)[C@@H](C)[C@H](c1ccc(O)cc1)O2 | 9.18% | –
CC(C)S(=O)(=O)N[C@H]1CCOC[C@@H]1c1ccc(-c2ccc(C#N)s2)cc1 | -1.1% | –
COc1ccc([C@H]2CNC(=O)C2)cc1OC1CCCC1 | 10.6% | –
N=c1nc2n(cc1F)C1OC(CO)C(O)C1O2 (configuration not stated) | -2.11% | –
CC1(C)CC[C@]2(C(=O)O[C@@H]3O[C@H](CO)[C@@H](O)[C@H](O)[C@H]3O)CC[C@]3(C)C(=CCC4[C@@]5(C)CC[C@H](O[C@@H]6O[C@H](C(=O)O)[C@@H](O)[C@H](O)[C@H]6O)C(C)(C)C5CC[C@]43C)C2C1 (some centres not stated) | 7.58% [at 11.6 µM] | –
COc1ccc(CCC(=O)c2c(O)cc(O)cc2O[C@@H]2O[C@H](CO)[C@@H](O)[C@H](O)[C@H]2O)cc1 | -4.87% [at 25.3 µM] | –
C=C1C[C@]23C[C@H]1CC[C@H]2[C@@]12CC[C@H](O)[C@@](C)(C(=O)O1)[C@H]2[C@@H]3C(=O)O | 0.65% [at 38.5 µM] | –
CC(O)(CC(=O)O)CC(=O)OCc1ccc(O[C@@H]2O[C@H](CO)[C@@H](O)[C@H](O)[C@H]2O)cc1 (some centres not stated) | -2.43% [at 25.3 µM] | –
C[C@@H]1CC[C@]2(C(=O)OC3OC(CO)C(O)C(O)C3O)CC[C@]3(C)C(=CCC4[C@@]5(C)CC[C@H](O)[C@](C)(C(=O)O)C5CC[C@]43C)C2[C@]1(C)O (some centres not stated) | 7.12% [at 25.3 µM] | –
C[C@@]12CC[C@@H]3[C@@](CC[C@H]4[C@@]3(C)CCC[C@@]4(C)C(=O)O)(CC1=O)C2 | 12.3% | –
C=C1C(OC2OCC(O)C(O)C2O)CC2C(C)(C)C(O)CCC2(C)C1CC/C(C)=C\CO (configuration not stated) | 3.4% [at 25.3 µM] | –
CC1(C)[C@@H](O)CC[C@]2(C)[C@H]3CC=C4[C@@H]5C[C@](C)(C(=O)O)CC[C@]5(C)CC[C@@]4(C)[C@]3(C)CC[C@@H]12 | 20.1% | –
CC(CO)C1CCC2(C)CC3C(CO)CC(O)C3C(C)(O)C/C=C/12 (configuration not stated) | 3.43% [at 38.5 µM] | –
CC/C=C\C/C=C\C/C=C\CCCCCCCC(=O)OCC(O)COC1OC(CO)C(O)C(O)C1O (configuration not stated) | -18.9% [at 25.3 µM] | –

SMILES | activity change, negative = cytotoxicity | Potency
O=C1NC(=O)C(c2cn(-c3ccccc3)nc2-c2ccc(F)cc2)N1 (configuration not stated) | -22.3% | –
CC1=C(C)C(=O)OC(C(C)C2CCC3C4C5OC5C5(O)CC(OC6OC(CO)C(OC7OC(C)C(O)C(O)C7O)C(O)C6O)CC(O)C5(C)C4CCC23C)C1 (configuration not stated) | 4.05% [at 25.3 µM] | –
CN(C)C/C=C/C(=O)Nc1cccc(C(=O)Nc2ccc(Nc3nccc(-c4cccnc4)n3)cc2)c1 | – | 20 µM (active)
COc1cc(N)c(Cl)cc1C(=O)NC[C@@H]1CCN2CCC[C@@H]12 | 9.22% | –
CC(=O)OC1C[C@@]2(C)[C@@H](CC[C@@H](C)[C@]23Cc2c(O)cc4c(c2O3)CNC4=O)C(C)(C)[C@@H]1O (some centres not stated) | 6.32% [at 25.3 µM] | –
C=C(C(=O)O)[C@H]1C[C@]2(C)[C@@H](O)CC[C@]23O[C@H]1C[C@@H]3C | 20.5% | –
C[C@H](Oc1ccc(S(C)(=O)=O)cc1C(=O)N1CCN(c2ncc(C(F)(F)F)cc2F)CC1)C(F)(F)F | 4.47% | –
O=C1NC(Cc2ccccc2)C(=O)N2CCCC12 (configuration not stated) | 6.65% | –
O=C(NCc1ccccn1)Nc1nnc(-c2ccco2)o1 | 11.1% | –
CCCCNc1ncc2c(-c3ccc(F)cc3)nn(CC3CCC(N)CC3)c2n1 (configuration not stated) | – | 10 µM (active)
COc1c2ccoc2cc2oc(CO[C@@H]3O[C@H](CO)[C@@H](O)[C@H](O)[C@H]3O)cc(=O)c12 | 10.4% [at 38.5 µM] | –
C=C(C)C(=O)OC1C(OC(C)=O)/C(C=O)=C\CC/C(CO)=C/C2OC(=O)C(=C)C21 (configuration not stated) | 12.5% [at 25.3 µM] | –
COc1cc(/C=C/C=O)cc(OC)c1O[C@@H]1O[C@H](CO)[C@@H](O)[C@H](O)[C@H]1O | 13% [at 38.5 µM] | –
Cc1cc(OCc2nc(-c3ccccc3Cl)cs2)ccc1OCC(=O)O | -11.6% | –
Cc1cccc(C)c1-n1c(=O)c2cnc(Nc3ccc(N4CCN(C)CC4)cc3)nc2n2c3ccccc3nc12 | – | 6.31 µM (active)
O=C(Nc1ccc(S(=O)(=O)Nc2ccccc2Cl)c(Cl)c1)c1ccccn1 | -2.71% | –
COc1ccc(CC2NCCc3c2[nH]c2ccc(C)cc32)cc1OC (configuration not stated) | -1.77% | –
C=C(C(=O)O)[C@@H]1CC[C@@]2(C)CC[C@H](O)[C@@]2(C(C)=O)C1 | 4.42% | –
CC(C)(O)CC(CO)NC(=O)CC(O)CC(=O)Cc1ccccc1 (configuration not stated) | -0.57% [at 38.5 µM] | –
